Assay outcomes (PubChem BioAssay)
LGR2 antag: blocks bursicon-induced cAMP signaling via Drosophila LGR2; 380,000 compounds, 0.35% hits; AID 720647; inhibition, % at 9.99 µM; HEK293 LGR2, CRE-luciferase, bursicon-stimulated, 4 h;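 active means drop in luminescence signal, shown as inhibition above about 50% in the replicate tests, limit read from the data, passing the limit was not always enough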;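 further: agonist challenge used bursicon conditioned medium at about half maximal strength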
TWEAK-Fn14 inh: TWEAK-Fn14 signaling inhibition; TWEAK-stimulated Fn14 reporter cells, luciferase luminescence, 8 h; inhibition, % at 10 µM; 360,000 compounds, 2% hits; AID 1159606; in the data active means inhibition above about 50%
TROY signal inh: blocks TROY-dependent signaling in reporter cells. Q293 LMP1-TROYcd NF-kB luciferase reporter, 4 h. inhibition, % at 10 µM. 360,000 compounds, 0.98% hits;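 active means compounds whose plate-normalised and pattern-corrected inhibition of the luciferase reporter signal at the single screening dose is 50% or more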
HSP90 refold inh: inhibitors of HSP90 luciferase refolding in rabbit reticulocyte lysate | luciferase refolding luminescence, 3 h | inhibition, % at 5.6 µM | 290,000 compounds, 0.91% hits;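 active means inhibition above the screen-wide mean plus 3 SD, computed separately per campaign, cut at about 16% in these data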;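 further: 0% = DMSO wells and 100% = 60 µM geldanamycin wells; inhibitors lower the luminescence because luciferase stays unfolded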
Starred values were filed as active, the others as inactive; ? = inconclusive; / = not tested or not shown. A selection: hits, their analogues and other compounds. The true share with any hit is near 2.2%.

SMILES	LGR2 antag	TWEAK-Fn14 inh	TROY signal inh	HSP90 refold inh
C[C@H](CO)N1C[C@H](C)[C@H](CN(C)S(=O)(=O)c2ccccc2)Oc2ccc(NC(=O)Nc3cccc4ccccc34)cc2C1=O	19	/	/	/
COCC#Cc1cnc2c(c1)C(=O)N([C@@H](C)CO)C[C@H](C)[C@H](CN(C)C(=O)Nc1cc(F)ccc1F)O2	-6	/	/	/
Oc1ccc(C=NNc2nc3ccccc3s2)c(O)c1	?	60*	3	/
C[C@@H]1CN([C@H](C)CO)C(=O)c2cc(C3=CCCC3)cnc2O[C@@H]1CN(C)C(=O)Nc1ccc(C(F)(F)F)cc1	10	/	/	/
Fc1ccccc1NC(=S)N/N=C/c1ccccc1Br	/	28	35	16*
CCOC(=O)NCc1ccc(CNC(=O)OCC)cc1	/	73*	/	2
COc1ccc(OCc2cccc(C(=O)O)c2)cc1	/	53*	-38	/
COc1ccc(N2CCN(c3ncnc4c3[nH]c3ccccc34)CC2)cc1	/	77*	76*	-6
O=C(c1cc(=O)c2ccccc2o1)N1CCCc2ccccc21	/	52*	28	1
C/C=C/c1ccc([C@H]2[C@@H](CO)N(C(=O)CC)[C@H]2CN(C)Cc2cncnc2)cc1	10	/	/	/
C[C@@H]1CN([C@@H](C)CO)C(=O)c2cc(-c3ccc(F)cc3)cnc2O[C@@H]1CN(C)C(=O)c1ccccc1F	15	/	/	/
Cc1cc(C)n2c(SC(C)C(=O)NC3(C#N)CCCCC3)nnc2n1 (stereo not drawn)	-4	67*	3	/
C=CCc1c(C)nc2cc(-c3ccc(C)cc3)[nH]n2c1=O	?	63*	37	10
O=C(O)CCC(=O)NNC(=O)CCCOc1ccc(Cl)cc1Cl	18	97*	-6	7
O=C(/C=C/c1ccccc1)NC(NC(=S)Nc1ccc(Cl)cc1Cl)C(Cl)(Cl)Cl (stereo not drawn)	/	64*	28	0
CCN(CC)c1ccc(NC(=O)CSc2nc3ccccc3c(=O)n2-c2cc(S(=O)(=O)N(C)C)ccc2C)cc1	-2	-37	-2	16*
Cc1ccc(-c2ccc3c(c2)O[C@@H](CN(C)CC2CC2)[C@@H](C)CN([C@@H](C)CO)S3(=O)=O)cc1	-7	/	/	/
O=C(/C(N=Nc1cccc(C(F)(F)F)c1)=C(/O)c1cccs1)C(F)(F)F	/	57*	9	-6
COc1ccc(CC(=O)Nc2cccc3c2CCCC3)cc1	/	104*	-10	8
O=C1/C(=C\c2ccncc2)CCc2ccccc21	21	31	15	/
On1ccccc1=S	21	106*	69*	/
C[C@H]1CN([C@@H](C)CO)C(=O)c2cc(NC(=O)Nc3ccccc3)ccc2O[C@H]1CN(C)S(=O)(=O)c1cccs1	15	/	/	/
COc1ccccc1-c1ccc2c(c1)O[C@H](CN(C)C(=O)c1cccnc1)[C@H](C)CN([C@H](C)CO)S2(=O)=O	8	/	/	/
CCn1c2ccccc2c2cc(/C=N/O)ccc21	27	71*	34	-1
COC(=O)/C(=C/c1cccnc1)NC(=O)c1ccccc1	4	6	-6	4
SMILES	LGR2 antag	TWEAK-Fn14 inh	TROY signal inh	HSP90 refold inh
CCC(C)(C)C1CCc2[nH]nc(C(=O)N/N=C(\C)c3ccco3)c2C1 (stereo not drawn)	-67	44	68*	12
Cc1ccc(C(=O)/C=C/c2cn(CN3CCN(C)CC3)c3ccccc23)cc1	-85	9	-37	5
Cn1c(N2CCN(c3ccccn3)CC2)nc2c1c(=O)n(Cc1ccccc1Cl)c(=O)n2C	/	17	27	1
COc1ccc(C=NNc2ccc(S(=O)(=O)Nc3ccccc3C(=O)O)cc2[N+](=O)[O-])c(OC)c1	/	-52	59*	/
CCOC(=O)Nc1ccc([N+](=O)[O-])cc1OC	/	-11	-7	16
O=C(C[C@@H]1C=C[C@@H](NC(=O)Cc2ccccn2)[C@H](CO)O1)NCCCN1CCOCC1	1	/	/	/
Cc1noc(C)c1S(=O)(=O)N(C)C[C@@H]1Oc2ccc(NS(=O)(=O)c3ccccc3)cc2CC(=O)N([C@H](C)CO)C[C@H]1C	11	/	/	/
Cc1ccnc(NC(=O)c2ccccc2NC(=O)c2ccccc2)c1	-11	9	15	4
O=C(c1ccc2c(c1)OCO2)N1CC[C@@H]2[C@@H](CO)Nc3ccc(-c4ccccc4)cc3[C@@H]21	11	/	/	/
CN1CCN(C(=O)[C@@H]2[C@@H](CO)[C@@H]3Cn4c(cccc4=O)[C@H]2N3S(=O)(=O)c2ccccc2F)CC1	-1	/	/	/
Cc1ccc(Cn2nc(-c3ccccc3)nc2-c2ccccc2)cc1	/	-23	-57	-5
NS(=O)(=O)c1cccc(NC(=O)CNC(=O)CC23CC4CC(CC(C4)C2)C3)c1	6	-1	52*	-1
